# HER2 expr 66K = inhibitors of Her2 protein expression, primary screen, SKBR-3 cells, AlphaScreen, 66K library; Receptor tyrosine-protein kinase erbB-2 (Homo sapiens), P04626; SKBR-3 HER2 protein level, 18-24 h; hits give low values; HER2 level % of control, % at 10 µM; 65,000 compounds, 0.69% hits; AID 645, 2007;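 active = HER2 level under 5% of the carrier-only control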;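 also: 100% = DMSO carrier and 0% = 500 nM PU-H71 HSP90 inhibitor; lower value means stronger loss of Her2 protein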
# FXIa mix inh = FXIa protease inhibitors in compound pools, primary screen, biochemical, 10-compound mixtures | purified FXIa, fluorogenic substrate, pooled mixtures | inhibition, % at 5 µM | 62,000 compounds, 0.19% hits | AID 680, 2007;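 also: each value is inhibition by a whole ten-compound pool holding the compound; 0% = enzyme with no mixture and 100% = wells lacking enzyme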
# JNK3 inh = JNK3 kinase activity inhibitors, primary screen, biochemical, human, purified enzyme; HTS; inhibition, % at 8 µM; 60,000 compounds, 0.61% hits; in the data active = inhibition above about 17%;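 also: 0% = DMSO and 100% = reference inhibitor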
# M1 antag = antagonists of rat M1 muscarinic receptor. CHO-M1 cells, Fluo-4 calcium, ACh EC80 antagonist mode; hits give low values. Muscarinic acetylcholine receptor M1 (Rattus norvegicus), P08482. 64,000 compounds, 3.4% hits. B-score at 10 µM;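 active = calcium fluorescence response, raw or row-and-column corrected B-score, differing from the plate sample mean either way at a set confidence level, mostly lower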
# FXIIa mix inh = human factor XIIa inhibitors, primary screen, biochemical, pooled compound mixtures, fluorogenic substrate; Coagulation factor XII (Homo sapiens), P00748; purified FXIIa; inhibition, % at 5 µM; 62,000 compounds, 0.2% hits; AID 684, 2007;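 also: 0% = enzyme without compound and 100% = no enzyme blank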
# Target sequence (P00748 20-372 limits assumed): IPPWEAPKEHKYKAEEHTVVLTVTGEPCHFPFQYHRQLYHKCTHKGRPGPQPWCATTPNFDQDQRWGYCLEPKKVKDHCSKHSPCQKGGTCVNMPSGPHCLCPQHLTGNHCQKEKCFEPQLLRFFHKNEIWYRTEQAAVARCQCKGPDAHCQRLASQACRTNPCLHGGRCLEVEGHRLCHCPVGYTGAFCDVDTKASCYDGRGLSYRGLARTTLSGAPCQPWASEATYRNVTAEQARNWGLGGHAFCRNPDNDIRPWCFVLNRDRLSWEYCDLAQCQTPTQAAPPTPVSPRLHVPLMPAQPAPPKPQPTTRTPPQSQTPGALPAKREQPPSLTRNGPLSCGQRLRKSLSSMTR
# Target sequence (P00748 373-615 limits assumed): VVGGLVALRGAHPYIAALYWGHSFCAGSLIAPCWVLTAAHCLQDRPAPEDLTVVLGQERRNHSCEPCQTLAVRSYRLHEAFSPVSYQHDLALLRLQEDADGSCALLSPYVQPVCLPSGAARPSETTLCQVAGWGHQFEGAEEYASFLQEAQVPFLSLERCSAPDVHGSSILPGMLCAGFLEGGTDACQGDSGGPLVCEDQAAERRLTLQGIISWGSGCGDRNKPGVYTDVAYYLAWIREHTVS
# M1 ag = M1 muscarinic receptor agonists, primary screen, CHO-M1 cells, Fluo-4 calcium, agonist mode | Muscarinic acetylcholine receptor M1 | Fluo-4 calcium fluorescence; hits give high values | B-score at 10 µM | 64,000 compounds, 3% hits;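 active = fluorescence rise, raw or as B-score row- and column-corrected plate score, outside the 99.7% band of its plate's samples, either direction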
# M1 antag conf = rat M1 muscarinic receptor antagonists, confirmation, CHO cells, Fluo-4 calcium, duplicate; 1,700 compounds, 43% hits; AID 677, 2007; ACh EC80 antagonism; hits give low values; calcium response (max-min fluorescence) at 10 µM; shares compounds with M1 antag;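 active = calcium response below the same-plate mean of wells given acetylcholine alone at its 80%-effect dose, minus 3 SD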;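 also: raw fluorescence intensity difference in arbitrary instrument units and not normalized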
# mGluR4 antag = human mGluR4 response to M1 antagonist hits, M1 allosteric modulator project, cell-based, antagonist mode, secondary assay 1 | shares compounds with M1 antag | CHO-mGluR4 calcium flux, Fluo-4 fluorescence, glutamate EC80; hits give low values | fluorescence response (max-min) at 10 µM | 1,700 compounds, 0.9% hits | AID 678, 2007;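 active = fluorescence response below the plate's average for near-maximal glutamate wells, less 3 SD of those wells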;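 also: raw unnormalized fluorescence span taken in the window right after glutamate addition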
# Active calls of the source: *; nt = no result shown. Most compounds without a hit are left out; they make up all but 6.9% or so of the library. Rule as the data show it, unless noted: active = inhibition above about 20% (passing the limit was not always enough); inactive = the rest.
SMILES,HER2 expr 66K,FXIa mix inh,JNK3 inh,M1 antag,FXIIa mix inh,M1 ag,M1 antag conf,mGluR4 antag
O=C(Nc1ccccc1)c1cccnc1N1CCOCC1,105.7,-0.2,-6.7,-3.32*,36.2,0.534,709,258
Cc1ccccc1OCc1nc(-c2ccc(-n3cccc3)cc2)no1,90.2,-0.6,-0.1,0.433,-19.3,-2.28,nt,nt
c1cncc(C(c2nnnn2C2CCCC2)N2CCCC2)c1 (stereo not given),105.0,3.5,-4.2,-1.99*,12.5,0.116,662,207
O=C1c2cccnc2C(=O)N1CO,91.6,1.9,-2.3,-2.42*,4.4,-0.778,581,216
Cc1cccc(OCC2=NS(=O)(=O)c3ccccc3N2)c1,103.6,-1.1,2.3,0.00045,-2.4,-0.853,nt,nt
CCn1c(CCC(=O)Nc2nc3c(s2)CCCC3)nc2cc(S(=O)(=O)N(C)C)ccc21,73.9,3.8,6.7,-0.28,8.1,-0.683,nt,nt
O=C(O)c1cn(-c2ccccc2)nc1-c1ccncc1,107.1,3.5,0.4,0.0435,6.0,0.0279,nt,nt
C1=Nc2c(Nc3ccccc3)ncnc2Oc2ccccc21,110.8,11.5,12.1,-0.333,-3.0,0.12,nt,nt
CN(C)S(=O)(=O)c1cccc(-c2nnc(SCc3ccc4c(c3)OCCO4)o2)c1,101.5,-26.3,0.8,-12.5*,4.8,-0.919,501,199
CCOc1ccc2[nH]c(=O)c(CN(Cc3cccs3)Cc3nnnn3C(C)(C)C)cc2c1,66.9,8.2,0.1,-1.05,-14.5,4.81,nt,nt
Cc1onc(COc2ccccc2O)c1Br,85.3,0.1,-4.8,-0.223,10.9,0.00737,nt,nt
CN(C)c1ccc(C(=S)NCc2ccco2)cc1,nt,3.5,-1.7,0.65,-23.4,-0.637,nt,nt
O=C(Nc1cccc(-c2cn3cccnc3n2)c1)c1ccco1,80.5,-14.9,nt,0.0405,8.8,0.815,nt,nt
Cc1noc(C)c1COC(=O)c1cc(C)n(-c2ccccc2)c1C,94.1,1.2,-1.6,-2.69*,2.6,0.338,531,220
O=C(c1cc(-c2ccco2)on1)N1CCN(c2ccccc2)CC1,102.5,3.9,-1.7,-0.216,0.6,-0.308,nt,nt
CC1(C)CC(=O)c2c(nn(-c3ccccc3)c2N)C1,111.6,3.8,2.6,-2.35*,-7.2,0.336,517,241
O=C(C1CCCCC1)N(Cc1nc2sc3c(c2c(=O)[nH]1)CCCC3)Cc1cccs1,58.1,5.2,-1.7,-1.66,6.1,-0.249,nt,nt
CCn1nnc(-c2ccccc2NS(=O)(=O)c2ccc(S(=O)(=O)N3CCCCCC3)cc2)n1,107.9,-1.7,4.3,-0.00498,-17.2,0.198,nt,nt
NC(=O)C1(N2CCCCC2)CCN(C(=O)CSc2nc(C(F)(F)F)cc(=O)[nH]2)CC1,86.6,6.9,-0.3,-3.54*,5.3,-0.143,687,203
CCC(NC(C)C)C(O)c1ccc(O)c(O)c1 (stereo not given),104.3,2.2,5.2,-14.2*,13.6,0.548,632,248
CCc1ccccc1NC1c2ccccc2C(=O)N1Cc1ccco1 (stereo not given),96.2,4.3,-4.3,-2.16*,-15.4,2.19,458,199
O=C(NC1CCS(=O)(=O)C1)C1CCCCN1S(=O)(=O)c1ccc(Cl)cc1 (stereo not given),203.7,4.0,nt,-3.41*,-6.3,0.306,584,249

# High-throughput results as filed in PubChem BioAssay.
